Compounds with a hit are over-represented: about 2.1% of the library has one in this group of screens.
YB-1 expression = YB-1 expression inhibition; U2OS, qRT-PCR YB-1 vs CDIP delta delta Cp, 16 h; hits give high values; zero = DMSO, each unit about twofold; delta delta Cp (YB-1 minus CDIP) (no concentration beside the values); 30,000 compounds, 0.37% hits; AID 434959;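 active = delta delta Cp rounded down to an integer at or above 3, about 3 SD of DMSO wells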;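 also: higher means less YB-1 transcript or more CDIP transcript relative to DMSO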
PD-1 reversal = activators reversing PD-1 mediated T-cell inhibition; activation, % (test concentration not listed); primary human CD4 T cells, PD-L1 beads, CellTiter-Glo 96 h; 29,000 tested, under 10 active; AID 2316; call rule not given here;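 also: 0% = median vehicle wells and 100% = positive control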
U2OS ROS induce = cancer cell ROS induction; AID 624156; ROS induction (% of piperlongumine), % at 10 µM; 46,000 compounds, 2% hits; U2OS ROS induction, H2DCF-DA fluorescence; in the data active = ROS induction above about 79%, passing the limit was not always enough; inconclusive = no clear call, values can overlap the other calls;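 also: 0% = DMSO vehicle median and 100% = reference compound median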
The depositor's hits bear a star; ? = inconclusive; nt = no result given.

SMILES	YB-1 expression	PD-1 reversal	U2OS ROS induce
O=C(CSc1ccccn1)Nc1ccc(Oc2ccccc2)cc1	nt	1.1	3.0
CC1CN(c2ccc(NC(=S)NCc3ccco3)cc2)CC(C)O1 (centres undefined)	0.278	-0.2	-2.0
COc1ccc(CC(=O)c2ccc(O)cc2O)cc1	0.153	nt	2.5
CC(C)NC(=O)c1cc2n(n1)C(C(F)(F)F)CC(c1cccs1)N2 (centres undefined)	nt	nt	-7.1
COc1ccc(-c2nc3cc(C(C)C)ccc3o2)cc1NC(=O)COc1ccccc1C	nt	0.0	-3.2
COc1ccc(-c2cc(C)nc(SCC(=O)Nc3cccc(Cl)c3Cl)n2)cc1	nt	1.0	3.4
O=C(CSc1ccc(F)cc1Cl)C12CC3CC(CC(C3)C1)C2	7.18*	-0.8	9.6
O=C(Cn1cnc2c(oc3ccccc32)c1=O)N1CCCCCC1	nt	nt	-6.6
Cc1ccc(N(CC(=O)Nc2cccc3ccccc23)S(C)(=O)=O)cc1Cl	nt	1.5	-7.2
COc1ccc(CCN=Cc2ccc3c(c2)OCO3)cc1OC	-0.325	-0.1	8.9
COc1ccc(CN(C)C[C@H]2OCCCC[C@@H](C)Oc3ccc(NS(=O)(=O)c4ccc(F)cc4)cc3C(=O)N([C@H](C)CO)C[C@@H]2C)cc1	0.0775	nt	27.4
CS(=O)(=O)/C(C#N)=C/Nc1cnccn1	-0.00957	0.1	6.1
C=CCN1C(C(=O)c2ccccc2)=C(OC(=O)c2ccccc2)c2ccccc2S1(=O)=O	-0.424	-5.9	49.7
COc1ccc(-c2nnc(SCC(=O)c3cccc([N+](=O)[O-])c3)n2C)cc1	nt	-0.4	15.4
CSc1cccc(NC(=O)C2CCCN2S(=O)(=O)c2cccc3cccnc23)c1 (centres undefined)	nt	nt	-20.4
COc1ccc(S(=O)(=O)N(C)C[C@H]2OCCCC[C@@H](C)Oc3ccc(NS(=O)(=O)c4ccc(Cl)cc4)cc3C(=O)N([C@H](C)CO)C[C@@H]2C)cc1	-0.231	nt	35.1
C=C1C(=O)O[C@@H]2/C=C(\CO)CCC/C(C)=C/[C@H](O)C12 (some centres undefined)	-0.27	-5.5	45.4
C[C@H](CO)N1C[C@H](C)[C@@H](CN(C)Cc2ccc(Oc3ccccc3)cc2)Oc2c(NC(=O)c3cnccn3)cccc2C1=O	-0.606	-6.5	134.3*
C[C@H](CO)N1C[C@H](C)[C@H](CN(C)C(=O)Nc2ccc3c(c2)OCO3)Oc2ccc(NC(=O)Nc3cccc4ccccc34)cc2C1=O	0.103	-2.5	79.0*
CCCc1c(C#N)c(N)nc(SCCCN2CCN(c3cccc(Cl)c3)CC2)c1C#N	nt	nt	125.9*
Cc1ccc(S(=O)(=O)N(C)C[C@H]2OCCCC[C@@H](C)Oc3ccc(NS(=O)(=O)c4c(C)noc4C)cc3C(=O)N([C@H](C)CO)C[C@@H]2C)cc1	-0.33	nt	4.2
C[C@@H]1CCCCO[C@@H](CN(C)C(=O)c2ccccc2)[C@@H](C)CN([C@H](C)CO)C(=O)c2cc(NS(=O)(=O)c3cccs3)ccc2O1	0.216	1.4	5.0
CC(C)(C)OC(=O)NC1(/C=N/NC(=O)CCCCC(=O)NO)CCCC1	-0.111	nt	1.7
COc1ccc(CN(C)C[C@@H]2OCCCC[C@@H](C)Oc3ccc(NS(=O)(=O)c4ccc(C)cc4)cc3C(=O)N([C@H](C)CO)C[C@@H]2C)cc1	0.147	-0.6	127.8*
COc1cccc(NC(=O)Cn2ncc3c4ccccc4n(C)c3c2=O)c1	nt	nt	-9.4
SMILES	YB-1 expression	PD-1 reversal	U2OS ROS induce
COc1ccc(C#Cc2cnc3c(c2)C(=O)N([C@H](C)CO)C[C@H](C)[C@H](CN(C)Cc2cccc(C(F)(F)F)c2)O3)cc1OC	-0.17	nt	60.4
CCOC(=O)c1cc(-c2ccccc2)sc1NC(=O)CCN1CCN(CC)CC1	nt	nt	53.1
Cc1noc(C)c1NC(=O)N(C)C[C@@H]1Oc2ccc(NS(=O)(=O)c3cccs3)cc2CC(=O)N([C@@H](C)CO)C[C@@H]1C	14.5*	nt	-6.5
Cc1ccc2c(c1)c1nc3ccccc3nc1n2CCN1CCOCC1	nt	-5.1	78.0*
COC(=O)c1cccc(C(=O)Nc2ccc(F)cc2)n1	0.437	1.2	6.2
C[C@H](CO)N1C[C@H](C)[C@H](CN(C)S(=O)(=O)c2ccc(C#N)cc2)Oc2ncc(C#CCN(C)C)cc2C1=O	-0.127	nt	-1.5
COC(=O)COc1cccc(NC(=O)c2ccc(Br)cc2)c1	nt	-2.9	19.7
C[C@@H]1CCCCO[C@@H](CN(C)C(=O)C2CCCCC2)[C@@H](C)CN([C@H](C)CO)C(=O)c2cc(NS(=O)(=O)c3ccccc3)ccc2O1	-0.452	nt	109.7*
COc1ccc(NC(=O)N(C)C[C@@H]2Oc3c(NC(=O)C4CCOCC4)cccc3C(=O)N([C@H](C)CO)C[C@H]2C)cc1	0.094	1.6	-5.3
COC(=O)CNC(c1ccccc1)c1cc(Br)ccc1NC(=O)c1ccccc1Cl (centres undefined)	nt	nt	97.1*
C=C1C(=O)O[C@@H]2/C=C(/CO)CC/C=C(/C)C[C@H](OC(=O)C(C)CO)[C@@H]12 (some centres undefined)	-0.175	-1.5	154.2*
C[C@@H]1CN([C@@H](C)CO)C(=O)c2cc(NC(=O)Nc3cccc4ccccc34)ccc2O[C@@H]1CN(C)Cc1ccc2c(c1)OCO2	0.244	-1.6	-8.0
CCCCN1Cc2c(n(CC(=O)c3ccc(OC)cc3)c3cc(-c4ccccc4)nn3c2=O)C1=O	nt	nt	170.2*
Cc1ccc(-n2c(C)nnc2SCC(=O)Nc2ccc(Cl)c(C(F)(F)F)c2)cc1	nt	-1.5	5.5
COc1ccc(-c2oc3ncn(CC(C)C)c(=N)c3c2-c2ccc(OC)cc2)cc1	nt	nt	94.4*
CCC(C)NC(=O)C1CCCN(S(=O)(=O)c2ccc(C)cc2)C1 (centres undefined)	nt	nt	-3.4
C[C@@H]1CCCCO[C@@H](CN(C)C(=O)Nc2ccccc2)[C@@H](C)CN([C@H](C)CO)C(=O)c2cc(NS(=O)(=O)c3cccs3)ccc2O1	0.288	0.2	9.3
COc1cc(/C=C/C(=O)CC(=O)/C=C/c2ccc(O)c(OC)c2)ccc1O	-0.155	nt	43.2
C[C@@H]1CCCCO[C@H](CN(C)C(=O)NC2CCCCC2)[C@@H](C)CN([C@H](C)CO)C(=O)c2cc(NS(=O)(=O)c3cccs3)ccc2O1	-0.197	nt	83.5*
C[C@@H]1CN([C@H](C)CO)C(=O)c2cccc(NS(=O)(=O)c3cn(C)cn3)c2O[C@@H]1CN(C)C(=O)Nc1ccc2c(c1)OCO2	-0.766	-0.2	-3.0
CC(NC(=O)Cn1c(-c2nonc2N)nc2ccccc21)c1ccccc1 (centres undefined)	nt	0.1	2.0
COc1ccc(C(=O)Cn2c3ccccc3n3nc(-c4ccccc4)nc23)cc1OC	nt	-0.4	-2.8
COc1ccc(CN(C)C[C@H]2Oc3ccc(NC(=O)C4CC4)cc3CC(=O)N([C@@H](C)CO)C[C@@H]2C)cc1	-0.19	nt	5.2
CN(C)S(=O)(=O)c1ccc2c(c1)/C(=C/c1cc3c([nH]1)CCCC3)C(=O)N2	-0.369	-0.1	98.2*
COc1ccc(-n2c(SCCCN3C(=O)c4cccc5cccc(c45)C3=O)nnc2-c2ccncc2)cc1	nt	-2.1	87.6*
COc1ccccc1NC(=O)C(NC(=O)c1ccccc1NC(=O)c1ccccc1)C(C)C (centres undefined)	nt	nt	97.5*
Cn1c(SCCCN2C(=O)c3cccc4cccc(c34)C2=O)nnc1-c1cccs1	nt	-0.1	37.8
CSc1cccc(NC(=O)CN(c2ccc(F)c(Cl)c2)S(C)(=O)=O)c1	nt	-0.8	-4.0
C[C@H](CO)N1C[C@H](C)[C@H](CN(C)C(=O)Nc2ccccc2)Oc2ncc(C#Cc3ccc(F)cc3)cc2C1=O	-0.506	nt	132.0*
COc1ccc(/C=C/C(=O)CC(=O)/C=C/c2cccc(O)c2OC)cc1O	-0.518	nt	98.2*
